The whole screen tested about 360,000 compounds, of which about 2,000 (0.56%) were called active. The sample as a whole holds a higher share of actives than the screen did. Unmarked numbers belong to inactive results.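 How the source made its calls: active means activation above the average of all compounds screened plus 3 SD, cutoff fixed separately per campaign (cut at about 7.5% in these data); inactive means the rest.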

The test can be described thus: GAA850 frataxin promoter reporter upregulation – cell-based, luciferase luminescence, HEK293 lucGAA850, primary screen (AID 540364).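 Further: 0% = DMSO wells and 100% = 10 µM SAHA wells.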 Particulars: HEK293 lucGAA850 FXN promoter luciferase reporter, 24 h; at 6 µM; stronger effect = higher value; percent of 10 µM SAHA response. (In general: In a reporter assay the amount or activity of a reporter protein is the signal.)
As to `CC[C@]1(C(=O)OC)[C@H]2C(=O)N(C)C(=O)[C@H]2[C@H]2CN(C)C(=NCc3ccccc3)N21`, the activation is -0.41%.
Consider `COc1ccc(C(C)(O)c2nc(-c3ccc(C)c(C)c3)cs2)cc1` (centres undefined), for which the activation was 0.79%.
The value for `CN(C(=O)CN1CCN(c2cc(-c3ccc(OCc4ccccc4)cc3)ncn2)CC1)c1ccccc1` was -2.58%; that for `O=C(NCCCn1ccnc1)c1cc(Br)c(Br)s1` was 1.52%; that for `COc1ccc(-n2cc(-c3ccccc3)c3c(=S)nc[nH]c32)cc1` was 8.54% (active).
Regarding `CSc1nc2c(c(=O)[nH]1)C(c1cccc(Cl)c1Cl)CC(=O)N2` (centres undefined), the activation was -1.23%.
As for `Cc1cccc(C)c1N1C(=O)CN(Cc2ccccc2)C1=S`, the activation is 2.98%.
The value for `Cc1[nH]c2ccccc2c1C(=O)C(C)Sc1nnc(C2CC2)o1` (centres undefined) was -0.9%.
The value for `COC(=O)[C@@]1(C)[C@H]2C(=O)N(Cc3ccccc3)C(=O)[C@H]2[C@H]2CN=C(SCC3CC3)N21` was 15.7% (active); that for `O=C(O)c1ccccc1N=N/C(=N/Nc1cc(S(=O)(=O)O)ccc1O)c1ccccc1` was -1.25%.
The value for `Cc1ccc2cc(/C=N/NC(=O)[C@@H]3CCCN3)c(Cl)nc2c1` was 0.79%; that for `O=C(COc1ccc(Cl)cc1)NCCS(=O)(=O)N1CCN(c2ccc(F)cc2)CC1` was -2.02%; that for `COc1ccc(/C=C/C(=O)Nc2ccc(C)cc2)cc1S(=O)(=O)N1CCOCC1` was -0.63%.
For `O=C(NCc1ccco1)c1cc2sccc2n1Cc1ccc(F)cc1`, the activation is 0.82%.
The value for `CCc1ccc(N(C(=O)c2csnn2)C(C(=O)NC2CCCCC2)c2cccnc2)cc1` (centres undefined) was -1.27%; that for `O=c1[nH]cnc2c1c(-c1ccccc1)cn2-c1ccc(F)cc1` was 8.36% (active); that for `COc1cccc(-n2cc3c(c2-c2ccccc2)c(=O)n(C)c(=O)n3C)c1` was 1.09%.
The value for `COc1ccc2c(c1)C(=C(C#N)C#N)C(=O)N2CCc1ccccc1` was 1.6%; that for `CC/C(=C(/c1ccccc1)c1ccc(OCC[N+](C)(C)C)cc1)c1ccccc1` was -0.77%.
With `O=C1[C@H]2[C@@H](c3ccc(Cl)cc3)N3C(=O)N(c4cccc(F)c4)C(=O)[C@@]3(Cc3ccccc3)[C@H]2C(=O)N1C1CCCCC1` the figure was 8.92% (active); with `CSCCC(NC(=O)COc1ccccc1)C(=O)OCC(=O)c1cc2ccccc2o1` (centres undefined), -0.05%.
In the case of `CCCOP(=O)(c1ccc(N(C)C)cc1)C(O)c1cc(OC)c(OC)c(OC)c1` (centres undefined), the activation is 0.98%.
With `CCOC(=O)c1cc2c(=O)n3ccccc3nc2n(CC(C)C)c1=NC(=O)c1c(-c2c(F)cccc2Cl)noc1C` the figure was 8.16% (active).
The value for `CC1C/C(=N/NC(=O)c2cccs2)CC(C)(C)C1` (centres undefined) was 2.63%; that for `CNc1nc(Nc2ccc(C)c(Cl)c2)nc(N)c1[N+](=O)[O-]` was 17.5% (active).
With `Nc1nc(NCCCN2CCOCC2)nc(Nc2ccccc2)c1[N+](=O)[O-]` the figure was 0.67%; with `Fc1ccc(CNc2nc3ccccc3n3nnnc23)cc1`, 4.29%.
In the case of `CCOC(=O)C1(C)CCCN(C(=O)c2cccc(Cl)c2)C1` (centres undefined), the activation was -0.57%.
With `COc1cccc(-c2ccc(C#N)c(SCC(=O)NCCc3ccc(Cl)cc3)n2)c1` the figure was 1.81%; with `COc1ccc(C(C#N)Nc2ccc(C)cc2)cc1` (centres undefined), -0.7%.
Take `COc1ccc(CNC(=O)[C@@H]2CC=C[C@@H]3CCN(C4CC4)C(=O)[C@@H]32)cc1`: the activation was -0.64%.
With `Cc1ccc(S(=O)(=O)N(CCc2ccccc2)c2ccc3c(c2)C2CC3CCN2C(=O)OCc2ccccc2)cc1` (centres undefined) the figure was 0.17%; with `CCOc1cc(/C=C2\SC(N3CCCCC3)=NC2=O)ccc1O`, 1.52%.
With `CC[C@]1(C(=O)OC)[C@H]2C(=O)N(Cc3ccccc3)C(=O)[C@H]2[C@H]2CN=C(SCc3ccc(C#N)cc3)N21` the figure was 13.3% (active); with `CCOC(=O)c1ccc(N=C2SC(C(=O)NC)CC(=O)N2CCc2ccccc2)cc1` (centres undefined), 0.94%; with `COc1ccccc1-c1cc(C(=O)N2CCCCC2)no1`, 3.83%.
The value for `CCc1ccc2nc3sc(C(=O)Nc4nnc(CC)s4)c(N)c3cc2c1` was 3.44%.
With `CCc1ccc(N(CC(=O)NCc2cccnc2)S(=O)(=O)c2ccccc2)cc1`, the activation was -0.07%.
The value for `Clc1ccc(-c2nnc(-c3ccccc3)nc2N2CCSCC2)cc1` was -1.26%; that for `CC(=O)Nc1cccc(-c2nc3ccccc3s2)c1C` was 1.28%.
With `COc1ccc(Cl)cc1NC(=O)CN(C)C(=O)CCCc1c[nH]c2ccccc12` the figure was 9.56% (active); with `CCCNC(=O)CCc1c(C)nc2c(c(C)nn2-c2ccc(C)cc2)c1C`, 0.2%; with `CCCCN(CC(=O)NC(C)(C)C)C(=O)C(=O)Nc1ccc2c(c1)OCCO2`, 0.41%.
For `Cc1ccc(Sc2ccc(NC(=O)c3ccc(F)cc3)cc2C#N)cc1`, the activation was -1.85%.
`COc1ccccc1N1CCN(C(=O)c2cc(-c3ccc(Br)cc3)on2)CC1`: the activation was 17.8% (active).
The value for `Cc1cccn2c(=O)c3cc(C(=O)NC4CCCCC4)sc3nc12` was 2%; that for `CC12CCC(=O)C=C1CCC1C2C(O)CC2(C)C1CCC2(O)C(O)CO` (centres undefined) was 0.74%.
The value for `COc1ccc(CNC(=O)c2ccc(-c3cccnc3)c3ccoc23)cc1OC` was 1.42%; that for `N#Cc1ccc(CSc2ncccn2)cc1` was 2.06%.
The value for `O=C(COc1ccc2ccc(=O)oc2c1)NCC(O)c1ccccc1` (centres undefined) was 1.75%; that for `CC(C)CCC(C)NC(=O)c1ccc2nccnc2c1` (centres undefined) was 9.19% (active).
In the case of `N#CCCCn1c(O)c(N=NC(=O)C(O)c2ccccc2)c2ccccc21` (centres undefined), the activation was 1.76%.
The value for `Cc1ccc2cc(/C=N/Nc3ccc(C(=O)O)cc3)c(Cl)nc2c1` was 8.93% (active).
The value for `NC(=O)NCCCC(=O)O` was 1.1%; that for `CCSC1(SCC)N=C(N)C2(C#N)C(c3ccccc3)NC(C)=CC12C#N` (centres undefined) was -1.4%; that for `Cc1nn(CC(=O)Nc2ccc3c(c2)nc(CN2CCCCC2)n3C)c(=O)c2ccccc12` was -1.92%.
The value for `COc1ccc(N(CCC#N)S(=O)(=O)c2ccc(Cl)cc2)cc1` was 9.52% (active); that for `O=C(Nc1nnc(S(=O)(=O)N2CCOCC2)s1)c1cccc(Br)c1` was 3.61%.
In the case of `CCOC(=O)C1CCN(C(=O)Cn2nc(C)c3c(C)n(-c4ccccc4)nc3c2=O)CC1`, the activation was -0.2%.

These data come from PubChem BioAssay AID540364 (The Scripps Research Institute Molecular Screening Center, 2011).
